# The whole screen tested about 310,000 compounds, of which about 14,000 (4.5%) showed an effect of 50% or more. Effects have a minus sign here. The list comes from a sample in which strong results are over-represented; it also holds similar structures and randomly drawn compounds.
# Target: human ether-à-go-go-related gene (hERG) potassium channel (human, UniProt Q12809)
# Assay: primary screen, population patch clamp on CHO cells stably expressing hERG; higher = less effect of the substance
# 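Note: peak tail current of the secondary pulse compared with the same well before compound.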
# human ether-à-go-go-related gene (hERG) potassium channel, sequence (Q12809 whole entry, looked up): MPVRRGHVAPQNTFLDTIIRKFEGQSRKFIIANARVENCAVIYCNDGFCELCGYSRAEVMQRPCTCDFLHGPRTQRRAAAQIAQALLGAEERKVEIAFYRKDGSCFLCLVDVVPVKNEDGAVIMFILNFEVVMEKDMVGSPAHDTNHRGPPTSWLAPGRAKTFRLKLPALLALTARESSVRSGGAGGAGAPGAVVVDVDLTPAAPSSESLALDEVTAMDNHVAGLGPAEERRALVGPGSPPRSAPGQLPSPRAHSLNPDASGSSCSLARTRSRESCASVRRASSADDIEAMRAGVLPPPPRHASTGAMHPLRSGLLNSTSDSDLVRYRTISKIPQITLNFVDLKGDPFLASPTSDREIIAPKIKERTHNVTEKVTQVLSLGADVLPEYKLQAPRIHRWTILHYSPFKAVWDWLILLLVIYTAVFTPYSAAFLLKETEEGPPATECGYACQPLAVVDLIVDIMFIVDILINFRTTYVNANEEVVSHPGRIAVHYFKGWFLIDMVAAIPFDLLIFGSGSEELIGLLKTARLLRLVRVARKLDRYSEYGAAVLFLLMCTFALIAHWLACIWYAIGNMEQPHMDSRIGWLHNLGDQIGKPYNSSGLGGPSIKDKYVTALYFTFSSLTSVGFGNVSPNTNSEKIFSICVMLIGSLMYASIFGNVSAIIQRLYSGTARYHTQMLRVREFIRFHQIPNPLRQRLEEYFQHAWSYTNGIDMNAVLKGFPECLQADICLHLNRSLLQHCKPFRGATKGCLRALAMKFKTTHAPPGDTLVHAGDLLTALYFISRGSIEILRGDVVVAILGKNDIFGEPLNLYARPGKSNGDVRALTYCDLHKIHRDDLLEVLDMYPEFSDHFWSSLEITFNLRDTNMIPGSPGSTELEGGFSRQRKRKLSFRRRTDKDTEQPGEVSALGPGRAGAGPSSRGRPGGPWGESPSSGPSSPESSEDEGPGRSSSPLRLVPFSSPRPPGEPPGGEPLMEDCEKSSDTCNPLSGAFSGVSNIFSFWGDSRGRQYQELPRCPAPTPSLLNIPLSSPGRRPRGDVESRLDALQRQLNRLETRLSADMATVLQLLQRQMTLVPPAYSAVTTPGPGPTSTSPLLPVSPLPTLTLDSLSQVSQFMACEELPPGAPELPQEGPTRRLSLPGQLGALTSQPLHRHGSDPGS
row,SMILES,"hERG current change (%, negative = inhibition) at 10uM [%]"
1,CCn1cc(C(=O)NCCCN2CCC(C)CC2)c(=O)c2cc(S(=O)(=O)N(C)C3CCCCC3)ccc21,-80
2,Cn1c(O)c(N=Nc2ccc(S(=O)(=O)N3CCOCC3)cc2)c(=O)n(C)c1=O,10.8
3,Cc1noc(C)c1CSCC(=O)N1CCN(c2ccc(F)cc2)CC1,-38.1
4,CCn1cc(CN2CCCC(C(=O)c3ccc(-c4ccccc4)c(F)c3)C2)cn1 (stereo not drawn),-57.6
5,Cc1ccccc1OCCCCCCN1CCNCC1.O=C(O)C(=O)O,-1.56
6,COc1ccccc1N1CCN(C(=O)C2CCCN(c3ncnc4c3nc3n4CCCCC3)C2)CC1 (stereo not drawn),-12.5
7,CC1(C)CC(=O)C(C=NCCN2CCN(C(=O)Cc3ccccc3)CC2)=C(O)C1,-24.8
8,CCOc1ccc(-c2nnc(N3CCOCC3)c3ccccc23)cc1,-69.6
9,N#Cc1cnc(Nc2ccc(F)cc2)nc1N,-2.18
10,CN(C)c1cc(-c2ccc(Cl)cc2Cl)oc(=O)c1Cl,0.166
11,O=C(COC(=O)C1CCN(S(=O)(=O)c2cccc3cccnc23)CC1)c1ccccc1,7.23
12,CCOC(=O)C1CCCN(C(=O)Cc2ccc(Cl)cc2)C1 (stereo not drawn),6.9
13,COc1cc([N+](=O)[O-])ccc1NC(=O)Nc1nc2c(s1)CCCC2,11.7
14,CCOc1ccc(S(=O)(=O)Nc2ccc(C(=O)NCc3ccncc3)cc2)cc1,-22.2
15,CC(NC(=O)/C(=C\c1cccc([N+](=O)[O-])c1)NC(=O)c1ccco1)C(=O)O (stereo not drawn),39.2
16,COc1ccc(Cn2c(-c3ccc(OC)cc3)nc3ccccc32)cc1,-36.9
17,CCn1cc(C(=O)OCC(=O)N2C(C)CCCC2C)c(=O)c2ccc(C)nc21 (stereo not drawn),11
18,CCOc1ccc(CN2CCC(C(=O)N3CCN(c4ccccc4F)CC3)CC2)cc1OC.O=C(O)C(=O)O,-64.8
19,NC(=O)c1ccc(Cn2c(C(=O)c3ccc(Cl)cc3)c3ccccc3[n+]2[O-])cc1,-9.74
20,Cc1nc(N=Nc2ccc(O)cc2)n[nH]1,7.01
21,CC1CC(C)CN(C(=O)c2ccc3nc[nH]c3c2)C1 (stereo not drawn),4.05
22,CCC[n+]1c2ccccc2cc2ccccc21.[I-],23.7
23,CCN(Cc1ccncc1)C(=O)c1cccs1,2

row,SMILES,"hERG current change (%, negative = inhibition) at 10uM [%]"
1,CCn1c(/C=C2\C(=O)Nc3ccccc32)nc2ccccc2c1=O,-18.3
2,COc1ccc(NC(=O)CN2CCCN(S(=O)(=O)c3ccc(F)cc3)CC2)cc1,-36.5
3,COc1cccc(C(=O)C2CN(c3ccccc3)CC2c2ccc(Cl)cc2)c1 (stereo not drawn),5.04
4,CN(C)CCCNC(=O)N1c2ccccc2Sc2ccccc21,1.39
5,COc1ccc([C@H]2CC(=O)C=C(c3cccc(OCc4ccccc4)c3)C2)cc1,10.8
6,O=C(c1cn(-c2ccccc2)nc1-c1cccnc1)N1CCN(S(=O)(=O)c2cccc(F)c2)CC1,-13.6
7,O=C(COC(=O)c1ccc(S(=O)(=O)Nc2ccccc2)cc1)NCC1CCCO1 (stereo not drawn),1.33
8,O=C(CCS(=O)(=O)c1ccc(F)cc1)Nc1nnc(-c2ccc(F)cc2)o1,-10.7
9,CCOc1c(Cl)cc(/C=C/C(=O)N(CC)CC(=O)NCc2cccs2)cc1OC,-55.4
10,Cc1nn(CC(=O)N2CCN(c3ccccc3)CC2)c(C)c1[N+](=O)[O-],-9.49
11,O=C(Cn1cc[n+](CC(=O)c2ccccc2)c1)c1ccccc1.[Br-],0.024
12,COc1ccc(N(CC(=O)Nc2cc(Cl)ccc2OC)C2=NC3CS(=O)(=O)CC3S2)cc1 (stereo not drawn),-7.35
13,CC(=O)N1CCN=C1SCc1cccc(Cl)c1,-3.91
14,c1cncc(CNc2ncnc3ccc(-c4ccoc4)cc23)c1,-71.4
15,CCOC(=O)C1(Cc2cccc(OC)c2)CCN(Cc2cnc(SC)nc2)CC1,-27
16,CCOC(=O)N1CCN(C(=O)C2CCC(=O)N(Cc3ccc(Cl)cc3)C2)CC1 (stereo not drawn),-40.5
17,CC(Sc1ccccc1)C(=O)Nc1ccc(N2CCOCC2)cc1 (stereo not drawn),-7.09
18,CCOC(=O)CN1C(=O)N[C@@H](c2cccs2)C(C(=O)OC)=C1C,-11
19,Cc1cccc(OCC(=O)N2CCN(C(=O)CCC3CCCC3)CC2)c1,-37.3
20,COC(=O)Cc1csc(Nc2ccc(Cl)cc2)n1,7.01
21,Cn1cccc1Cc1nnc(SCC(=O)NCC2CCCO2)n1CCc1ccccc1 (stereo not drawn),-10.8
22,COc1ccccc1C(=O)C1CCCN(C(=O)c2cc(C(C)C)no2)C1 (stereo not drawn),-5.26
23,CC[C@]12CCCN3CCc4c(n(c5ccccc45)[C@](O)(C(=O)OC)C1)[C@@H]32,-72.4

row,SMILES,"hERG current change (%, negative = inhibition) at 10uM [%]"
1,CCCn1c2ccccc2c2cnn(CC(=O)NCCCN3CCN(c4ccccc4)CC3)c(=O)c21,-74.2
2,COc1ccc(Nc2c3c(nc4ccccc24)CCCC3)cc1OC,-73.2
3,COc1ccc(N(C(=O)c2snc(C(N)=O)c2N)C(C(=O)NC2CCCC2)c2cc(OC)ccc2OC)c(OC)c1 (stereo not drawn),20.9
4,COc1cc(C(=O)Nc2cccnc2)cc(OC)c1OC,16.3
5,Cn1c(=O)cc(OCC(=O)N2CCN(Cc3ccc4c(c3)OCO4)CC2)c2ccccc21,-33.4
6,O=C(CSc1nnc(C2CCCCC2)o1)Nc1ccccc1Cl,-11.5
7,O=C(Nc1nnc(SCc2ccc(F)cc2)s1)c1cccnc1Cl,2.48
8,Cc1ccc(S(=O)(=O)N2CCCCC2)cc1NC(=O)CSc1ncn[nH]1,12
9,Cc1ccc2c(c1)c1c(n2CCc2ccc(C)nc2)CCN(C)C1,-15.8
10,CCCCc1cc(=O)oc2cc(OC(C)C(=O)NCc3ccccn3)c(Cl)cc12 (stereo not drawn),-13.6
11,O=C(CCN1C(=O)COc2ccccc21)NCCCN1CCN(c2ccccc2F)CC1,-42.7
12,CCCC(=O)Nc1nnc(CC(=O)N2CCCC2)s1,7.72
13,OCCC#Cc1ccc(CN2CCN(Cc3ccsc3)C(CCO)C2)cc1 (stereo not drawn),-4.59
14,O=C(O)c1ccc(NS(=O)(=O)c2cccc(C(=O)Nc3ccc([N+](=O)[O-])cc3)c2)cc1,18.8
15,Cc1ccc2ccc3cccc4ccc1c2c34,14
16,Cc1ccc2nc3c(cc(C(=O)NC4CCCC4)c(=N)n3CCCn3ccnc3)c(=O)n2c1,-58.6
17,CCN(CC)CCNC(=O)c1cc2cc(Br)ccc2s1,-61.1
18,Cc1ccc(C(=O)c2ccc(C(F)(F)F)cc2)cc1,7.79
19,Cn1nnnc1SCC(=O)NCc1ccc2c(c1)OCO2,31.4
20,Cl.c1coc(CNc2nc(N3CCCCC3)nc3ccccc23)c1,-77.5
21,COc1ccc(C)cc1NC(=O)CSc1nnc(COc2ccccc2)n1Cc1ccco1,-9.46
22,CSc1nc2ccccc2cc1/C=C(\C#N)c1cccc(Cl)c1,8.2
23,Clc1ccc(Cn2c(-c3cccnc3Cl)nc3ccccc32)c(Cl)c1,-22.1

row,SMILES,"hERG current change (%, negative = inhibition) at 10uM [%]"
1,Cc1c(NC(=O)CSc2ncnc3c2cnn3-c2ccccc2)c(=O)n(-c2ccccc2)n1C,-64.1
2,CC1(C)CC(=O)C(C=NCC2CCN(C(=O)Nc3ccc(Cl)c(Cl)c3)CC2)=C(O)C1,-23.8
3,Cc1cc(Cl)c(OCCCNC2CCCC2)c(Br)c1.O=C(O)C(=O)O,-56.9
4,O=C(NC1CCCCC1)C(c1ccco1)N(Cc1cccnc1)C(=O)C1COc2ccccc2O1 (stereo not drawn),-18.8
5,COc1ccc(-c2nc(CS(=O)CC(=O)NC3CCCC3)c(C)o2)cc1 (stereo not drawn),-16.4
6,O=C(NCCc1ccccc1)c1ccc2c(c1)OCCCO2,17.4
7,O=C(O)/C(=C\c1ccc2ccccc2c1)c1cccc2ccccc12,6.53
8,COCCNc1nnc(SCC(=O)Nc2nnc(-c3ccccc3)o2)s1,21.8
9,COc1cc(F)ccc1CN1CCC(n2nccc2NC(=O)C2CCOC2)CC1 (stereo not drawn),-14.5
10,CCc1ccccc1OCC(=O)OCC(=O)c1c(N)n(C)c(=O)n(C)c1=O,-53.6
11,COc1cc(OC)c(C(=O)OCC(=O)c2cc(C)n(CC3CCCO3)c2C)cc1OC (stereo not drawn),13.3
12,Cc1cc(OCC(=O)N2CCN(c3ccccn3)CC2)cc(C)c1Br,-32.3
13,CCOc1cc(C)nc(N2CCC(C(=O)Nc3ccccc3OCC)CC2)n1,5.62
14,CN(C)S(=O)(=O)c1cccc(NC(=O)CSc2nc3c(cc2C#N)C(=O)CC(C)(C)C3)c1,-34.7
15,CCN(CC)CCNC(=O)c1cc2c(-c3cccc(OC)c3)nn(C)c2s1,-31.8
16,Cc1cc2nc(-c3ccc(=O)[nH]c3)n(Cc3ccccc3)c2cc1C,-35.2
17,O=C(O)C(=O)O.O=S(=O)(c1ccc(F)cc1)N1CCC(N2CCCCCC2)CC1,-26.3
18,Cc1sc2nc(CN3CCOCC3)nc(N3CCC(C(N)=O)CC3)c2c1C,5.73
19,Cl.O=C(c1ccc(F)cc1)C(CN1CCOCC1)c1ccccc1 (stereo not drawn),-12.3
20,COc1cc(CN2CCC(Cc3ccccc3)CC2)c([N+](=O)[O-])cc1OC,0.589
21,CCOC(=O)N1CCN(Cc2cn[nH]c2-c2ccc(-c3ccccc3)cc2)CC1,-54.8
